These results are taken from PubChem BioAssay AID651747 (Johns Hopkins Ion Channel Center, 2012).

Hit rate of the full screen: of about 2,400 compounds, about 950 (40%) were called active.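 The calls were made as follows: active = thallium flux ratio, averaged over three wells, more than 5 SD below the buffer control mean; inactive = the rest.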 Many of the other results were omitted from the sample, so actives are more common in it than they were.

A short description of the test: thallium flux inhibition in non-induced cells, primary screen, counter-screen for KCNK3 inhibitor project, cell-based, non-induced KCNK3 line, FluxOR thallium, triplicate (AID 651747).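 Also: host cells are CHO cells without KCNK3 induction.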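 As to thallium flux ratio (lower = more inhibition): ratio is peak minus trough fluorescence over baseline then normalized to buffer controls.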 Particulars: non-induced KCNK3 parental cells, at 10 µM; hits give low values.
As to `CCOC(=O)C1SC2(C(F)(F)C(F)F)CC1(O)c1c(c(OC)c3occc3c1OC)O2` (stereo not drawn), the thallium flux ratio (lower = more inhibition) is 0.16 (active).
The same measure for `CCCCCCN=C(CC)c1c(O)n(CCCC)c(=O)[nH]c1=O`: 0.126 (active); for `COc1ccccc1C1=NCc2nnc(CSC)n2-c2ccc(Cl)cc21`: “inactive”.
